The source of these data is PubChem BioAssay AID720690 (Broad Institute, 2013).

Entries with a potency or affinity are not part of this list. A number with no mark means an inactive call.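 How the source made its calls: active means every repeat run showing a signal drop whose fitted half-maximal concentration is at most twice the top tested concentration; inconclusive means repeat runs disagree, or flat partial drop, or poor fit; inactive means the rest.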

The nature of the assay: general mammalian cell viability loss – activator set, cherry-pick, cytotoxicity control for miR-122 modulator project, dose response (AID 720690).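 Further: 0% = neutral control wells and -100% = MG132 cytotoxic control wells.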 As to conditions: HEK293T viability, CellTiter-Glo luminescence, 48 h; series mostly up to 26 µM; activity change, negative = cytotoxicity: at the top concentration. For orientation: Cellular ATP, detected with luciferase, serves as a proxy for viable cell number.
For the compound `NC(=O)c1cn(-c2ccccc2)nc1-c1cc2ccccc2oc1=O`, the “activity change, negative = cytotoxicity” value was -23.6%. In the case of `CO[C@@H]1CN(C)C(=O)c2ccc(NS(C)(=O)=O)cc2OC[C@H](C)N(C(=O)CN(C)C)C[C@@H]1C`, the “activity change, negative = cytotoxicity” value is -6.2%. As for `CN1C(=O)c2cc(NC(=O)c3cccs3)ccc2OC[C@H]2O[C@H](CC(=O)NCCN3CCCCC3)CC[C@H]21`, the “activity change, negative = cytotoxicity” value was -5.42%. As for `COc1ccc(OC)c(Nc2cc(C)nc3ccc(C)cc23)c1`, the figure is -11.7%.
